Experimental data from PubChem BioAssay (NCI).
About 83,000 compounds went through this panel and 20% of them were active in at least one assay; those are over-represented in the sample as a whole.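 In brief: 96-well plates, 48 h treatment, single concentration, percent growth endpoint.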 The source made the active and inactive calls. How the source made its calls: active means growth percent below 10; inactive means the rest.

Each compound was assayed on HL-60(TB) leukemia (assay: NCI-60 one-dose screen, 48 h (100 = growth as untreated, 0 = no growth, -100 = all killed)). Details: 10 µM unless noted.

Structure (SMILES) | growth
O=[N+]([O-])c1ccccc1C(O)Cc1ccc2ccccc2n1 (stereo not given) | 107% (inactive)
COc1ccc(-c2nc3ccc(-c4nc5ccc(N6CCN(C)CC6)cc5[nH]4)cc3[nH]2)cc1OC | 49.1% (inactive)
CCN(CC)CCOc1ccc(/C(=C(\C)c2ccc(OC)c(F)c2)c2ccc(Cl)cc2)cc1 | 68.6% (inactive)
NC(=O)c1c(OCc2c(F)cc(Br)cc2F)nsc1NC(=O)NCCCCN1CCCC1 | -64.6% (active)
C#CCOc1cccc(Nc2ncnc3cc(NC(=O)C=C)ccc23)c1 | -16.4% (active)
CC(=O)OCC(=O)[C@@]1(O)CC[C@H]2[C@@H]3CC(=C(Br)Br)C4=CC(=O)CC[C@]4(C)[C@H]3C(=O)C[C@@]21C | 90.1% (inactive)
CC(=O)c1ccc2c3c(n(C)c2c1)CCCC3 | 93.1% (inactive)
COc1cc(C(=O)OCCCCCCCCCCC[P+](c2ccccc2)(c2ccccc2)c2ccccc2)ccc1O | -56% (active)
O=C1C(=O)c2ccc(Br)cc2-c2cc(Br)ccc21 | -14.5% (active)
COc1c(B(O)O)cccc1-c1nc2ccc3[nH]ncc3c2c2c1CCCC2 | -28.1% (active)
CCCCCCCC/C=C/CCCCCCCCC1=NCCN1CCO | 8.59% (active)
O=C(Nc1nc(Cl)nc(Nc2ccc(N3CCOCC3=O)cc2)n1)c1ccc(Cl)s1 | 68.7% (inactive)
COc1ccc(-c2cc(-c3cc(OC)c(OC)c(OC)c3)nc(N3CCOCC3)c2C#N)cc1 | 51.4% (inactive)
Cc1cc(=O)oc2cc(OC(=O)CN3CCN(C)CC3)ccc12 | 122% (inactive)
COc1ccc(CC(C)=C(c2ccc(OCCN3CCCCCC3)cc2)c2ccc(OCCN3CCCCCC3)cc2)cc1 | -59.8% (active)
CCCCC(=O)Nc1c(C(=O)Nc2ccccc2)sc2nc3c(cc12)C(OC(=O)CCCC)CCC3 (stereo not given) | 99.3% (inactive)
Nc1ccc(N)c2c1C(=O)c1cccc([N+](=O)[O-])c1C2=O | 17.8% (inactive)
CSc1ccc2c3c(n(C[C@H](O)CO)c(=O)c2c1)-c1ccccc1C3=O | -12.2% (active)
Cc1ccc2c(n1)C(=O)C(Oc1ccc(Br)cc1)=CC2=O | 41.1% (inactive)
Cc1cccc2c(=O)c3c(sc12)c(NCc1ccccc1)nc1ccccc13 | 95.5% (inactive)

Structure (SMILES) | growth
CNC(=O)c1cn(C2CC2)c2cc(N3CCN(C(=O)c4cc(OC)c(OC)c(OC)c4)CC3)c(F)cc2c1=O | 101% (inactive)
COc1ccc(/C=C2\COc3ccc(O)cc3C2=O)cc1 | -33.1% (active)
COc1cc(-c2nccc3[nH]c(-c4ccc5cc[nH]c5c4)nc23)cc(OC)c1OC | -48.7% (active)
CCCNc1nc(C)[nH]c(=O)c1S | 92.1% (inactive)
Fc1ccc(-c2nc(Nc3ccc(-c4nc5ccccc5[nH]4)cc3)nc(N3CCOCC3)n2)cc1 | -81.4% (active)
C=C(C)[C@@H]1CC[C@]2(C(=O)N3CCN(C)CC3)CC[C@]3(C)[C@H](CC[C@@H]4[C@@]5(C)C/C(=C/c6ccc(C(F)(F)F)cc6)C(=O)C(C)(C)[C@@H]5CC[C@]43C)[C@@H]12 | 94.1% (inactive)
O=C1c2cc(Br)ccc2Oc2cc([N+](=O)[O-])ccc2N1c1ccc(I)cc1F | 81.2% (inactive)
CC(=O)NNC(=S)/N=C\C(C(=O)c1ccccc1)=C(/O)c1ccccc1 | 103% (inactive)
COC(=O)[C@]12CC[C@@H](C)[C@H](C)[C@@H]1C1=CC[C@@H]3[C@@]4(C)C(C=O)=C[C@@](C)(COC(C)=O)[C@@H]4C(=O)C[C@@]3(C)[C@]1(C)CC2 | 29.8% (inactive)
COc1ccc(COc2cc3oc(=O)c4cc(C(C)O)ccc4c3cc2OC)cc1 (stereo not given) | 73.1% (inactive)
CCc1c(C)c2ccc(O)c(-c3cc(-c4ccccc4)c(C#N)c(=O)[nH]3)c2oc1=O | 109% (inactive)
O=C(Nc1ccc(OS(=O)(=O)c2ccc(F)cc2)cc1)c1ccc(Cl)cc1 | 90.9% (inactive)
COc1ccc(OC)c(-c2c(C#N)c(-c3ccco3)nc3c2c(-c2ccccc2)nn3-c2ccccc2)c1 | 105% (inactive)
O=C(Cc1c(F)cccc1Cl)Nc1ccc(S(=O)(=O)Nc2ncccn2)cc1 | 120% (inactive)
CC[C@H]1CCC/C=C/[C@@H]2C[C@H](O)C[C@H]2[C@H](O)/C=C/C(=O)O1 | -0.414% (active)
CCOc1ccc(NC(=O)Nc2ccc(OCC)cc2)cc1 | 96.7% (inactive)
O=c1[nH]nc(SC2CCCCC2)c(=O)[nH]1 | 108% (inactive)
O=C1OCC2=C1C(c1cccc(Cl)c1)c1cc3c(cc1N2CCO)OCO3 (stereo not given) | -19.3% (active)
Nc1ccccc1NC(=O)c1ccc(CSc2nc(N3CCOCC3)c3cccn3n2)cc1 | -19.4% (active)
O=C(Nc1ccccc1)Nc1ccc(Nc2ncnc3sc4c(c23)CCCC4)cc1 | 97% (inactive)
